From PubChem BioAssay (NCATS)
Inconclusive results are not listed. A call without a number means that no potency is given here. The source made the active and inactive calls. Calls come from the whole dose curve; as a rule, active = well fitted curve in the direction sought with a large enough effect; inconclusive = small, poorly fitted or top-dose-only effect, or another doubt; inactive = no such curve, though single readings can be large; an effect the other way counts as inactive or inconclusive.

These molecules were tested against phosphoglycerate mutase (Leishmania major) (UniProt Q4Q090) (assay: qHTS Validation Assay to Find Inhibitors of Phosphoglycerate Mutase (AID 504548)). Settings: biochemical enzyme activity; Potency: inhibition qHTS; series mostly up to 57.5 µM.
Sequence of phosphoglycerate mutase (Leishmania major) (Q4Q090 1-553): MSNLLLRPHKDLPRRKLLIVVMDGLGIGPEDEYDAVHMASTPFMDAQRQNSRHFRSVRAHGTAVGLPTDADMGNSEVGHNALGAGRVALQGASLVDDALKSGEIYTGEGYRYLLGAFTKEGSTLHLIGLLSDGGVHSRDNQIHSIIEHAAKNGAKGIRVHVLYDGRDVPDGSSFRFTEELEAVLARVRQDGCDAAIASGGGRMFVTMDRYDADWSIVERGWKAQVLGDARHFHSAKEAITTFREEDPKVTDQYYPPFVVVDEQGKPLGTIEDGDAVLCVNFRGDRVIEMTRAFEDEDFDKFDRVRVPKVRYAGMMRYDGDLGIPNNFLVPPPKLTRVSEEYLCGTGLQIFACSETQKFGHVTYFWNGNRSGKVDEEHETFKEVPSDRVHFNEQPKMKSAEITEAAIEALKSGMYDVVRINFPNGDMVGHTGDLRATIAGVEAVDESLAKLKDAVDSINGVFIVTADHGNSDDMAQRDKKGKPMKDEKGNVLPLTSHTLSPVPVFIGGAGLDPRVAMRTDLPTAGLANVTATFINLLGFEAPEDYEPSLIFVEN
Method in brief: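 Lm PGAM at 1.25 nM final with substrate in 100 mM TEA pH 7.6, 5 mM MgCl2, 0.01% Tween-20; 45 min at room temperature. Kinase-GloPlus added, 10 min, end-point luminescence read.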

Structure (SMILES) | Potency
O=C1c2c(O)cc(O)cc2OC(c2ccc(O)c(O)c2)C1O (stereo not given) | inactive
O=c1c(O)c(-c2ccc(O)cc2O)oc2cc(O)cc(O)c12 | inactive
O=c1ccc2ccc(O)c(O)c2o1 | inactive

What follows are molecules tested against Ubiquitin carboxyl-terminal hydrolase 1 (Homo sapiens) (UniProt O94782) (assay: Inhibitors of USP1/UAF1: Pilot qHTS (AID 504865; note: nearly all actives have a fitted effect of over 35% in size; note: potency is the fitted concentration of half-maximal effect)). Settings: purified USP1/UAF1, Ub-rhodamine cleavage fluorescence; series mostly up to 114 µM.
Sequence of Ubiquitin carboxyl-terminal hydrolase 1 (Homo sapiens) (O94782 whole entry, looked up): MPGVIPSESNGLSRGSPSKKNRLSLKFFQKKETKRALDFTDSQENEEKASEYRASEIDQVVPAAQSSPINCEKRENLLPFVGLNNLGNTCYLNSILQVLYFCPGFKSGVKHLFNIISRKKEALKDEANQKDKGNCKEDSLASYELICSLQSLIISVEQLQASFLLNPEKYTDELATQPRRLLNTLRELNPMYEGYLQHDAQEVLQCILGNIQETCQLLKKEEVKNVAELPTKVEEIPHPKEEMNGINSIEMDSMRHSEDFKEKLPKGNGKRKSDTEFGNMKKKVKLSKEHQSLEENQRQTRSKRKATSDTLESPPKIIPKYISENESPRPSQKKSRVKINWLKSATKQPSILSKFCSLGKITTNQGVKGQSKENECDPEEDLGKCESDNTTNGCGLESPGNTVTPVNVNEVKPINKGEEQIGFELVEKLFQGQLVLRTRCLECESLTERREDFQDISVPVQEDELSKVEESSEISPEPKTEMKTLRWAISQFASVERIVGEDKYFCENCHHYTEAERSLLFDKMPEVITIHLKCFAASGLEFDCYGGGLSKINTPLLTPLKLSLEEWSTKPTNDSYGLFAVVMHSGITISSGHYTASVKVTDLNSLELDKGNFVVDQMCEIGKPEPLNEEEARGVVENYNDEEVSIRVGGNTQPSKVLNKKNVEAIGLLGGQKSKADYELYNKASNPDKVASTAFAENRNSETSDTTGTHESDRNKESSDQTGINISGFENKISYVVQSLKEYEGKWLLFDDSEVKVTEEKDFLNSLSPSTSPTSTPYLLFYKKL
Method in brief: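 1nM USP1/UAF1 + cpd, 15 min RT; start w/ Ub-Rho 150nM final; kinetic FL 480/540 nm, 6 reads q60 s. Buffer 50mM HEPES pH 7.8, 0.5mM EDTA, 1mM TCEP, 0.01% Tween-20, 0.1 mg/ml BSA.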

Structure (SMILES) | Potency
CCOc1cc(CC(=O)N[C@@H](CC(C)C)c2ccccc2N2CCCCC2)ccc1C(=O)O | inactive
O=c1oc2cc(O)ccc2s1 | inactive
COCCCOc1ccnc(CS(=O)c2nc3ccccc3[nH]2)c1C (stereo not given) | inactive
CCCCCCCCCCCCCCCCCCCCCCO | inactive
CC(C)[C@H](N)C(=O)OCCOCn1cnc2c(=O)[nH]c(N)nc21 | inactive
CN(c1nccc(=O)[nH]1)C1CCN(c2nc3ccccc3n2Cc2ccc(F)cc2)CC1 | inactive
CN1CCC(=C2c3ccccc3CCc3sccc32)CC1 | inactive
CCCCc1ccc2nc(NC(=O)OC)[nH]c2c1 | inactive
C[Se]CCC(N)C(=O)O (stereo not given) | inactive
C=CCc1cc(OC)c(O)c(C(=O)NCCO)c1 | inactive
CN(C)CCc1c[nH]c2ccc(Cn3cncn3)cc12 | inactive
O=C1c2c(O)cc(O)cc2OC(c2ccc(O)c(O)c2)C1O (stereo not given) | inactive
Nc1cccc2c1CN(C1CCC(=O)NC1=O)C2=O (stereo not given) | inactive
C=C(c1ccc(C(=O)O)cc1)c1cc2c(cc1C)C(C)(C)CCC2(C)C | 22.4 µM (active)
O=C(O)c1cn(-c2ccc(F)cc2)c2cc(N3CCNCC3)c(F)cc2c1=O | inactive
CCC1=C(C)CN(C(=O)NCCc2ccc(S(=O)(=O)NC(=O)NC3CCC(C)CC3)cc2)C1=O (stereo not given) | inactive
Cc1ccc(S(=O)(=O)NC(=O)NN2CC3CCCC3C2)cc1 (stereo not given) | inactive
